The text below walks through data of PubChem BioAssay (NCATS).

Inconclusive results are not listed. A call without a number means that no potency is given here. Unmarked numbers belong to inactive results. Active and inactive are the calls of the source. Calls come from the whole dose curve; as a rule, active = well fitted cell-killing curve with a large enough effect; inconclusive = small, poorly fitted or top-dose-only effect, or effect the other way; inactive = flat fitted curve, though single readings scatter.

The assay concerns PA-1. Briefly: Primary qHTS to identify gynecologic anti-cancer compounds using libraries of approved drugs and bioactive compounds (AID 1345084). Note: nearly all actives have a fitted effect of over 55% in size. The settings on record: Gynecologic cancer cell panel viability, ATPlite luminescence, 48 h; series mostly up to 57.5 µM. The essentials:
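In this quantitative HTS, cell killing is estimated from loss of ATP-dependent luciferase light. Cells see five compound concentrations over a 48 h exposure.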
For `COC(=O)CC(C)(O)CC(=O)OCc1ccc(O[C@@H]2O[C@H](CO)[C@@H](O)[C@H](O)[C@H]2O)cc1` (stereo partly drawn), the Potency result is “inactive”.
With `CC[C@@H](O)C[C@@H]1C(C)=C[C@@H]2CCCC[C@@H]2[C@@]1(C)C(=O)O`, the Potency entry was “inactive”.
`C=C1CCC2C(C)(C(=O)O)CCCC2(C)C1CC/C(=C\CO)CO` (stereo not drawn): the Potency result is “inactive”.
For `Cc1oc2ccccc2c1CNC(=O)NCc1cccs1`, the Potency result is “inactive”.
With `CCC(C)C(=O)OC1CC(C)C=C2C=CC(C)C(CCC(O)CC(O)CC(=O)O)C21` (stereo not drawn), the Potency entry was “inactive”.
For `C[C@]12C=C[C@@]3(CCC4[C@](C)(CO)CCC[C@@]4(C)C3CC1)C2` (stereo partly drawn), the Potency result was “inactive”.
Turning to `CC(C)CC1NC(=O)C(C)NC(=O)C(CC(C)C)OC(=O)CCCNC1=O` (stereo not drawn), the Potency result is “inactive”.
For `COC1/C=C/C(C)(O)C(SCC(N)C(=O)O)CC(=O)OC(C)C(C)CC/C=C/1C` (stereo not drawn), the Potency result was “inactive”.
With `CC/C=C\CC1C(=O)C=CC1(CCCCCCCC(=O)O)OC(C)=O` (stereo not drawn), the Potency entry is “inactive”.
For the molecule `CC1OC(OC2C(C)OC(OC3C(O)C(CO)OC(O[C@H]4CC[C@@]5(C)C(CC[C@]6(C)C5CC=C5C7[C@@H](C)[C@H](C)CC[C@]7(C(=O)O)CC[C@]56C(=O)O)C4(C)C)C3O)C(O)C2O)C(O)C(O)C1O` (stereo partly drawn), the activity change, negative = cytotoxicity is -0.273% [at 11.6 µM].
Take `C[C@@H]1O[C@@H](OC[C@H]2O[C@@H](OC(CCCCc3ccc(O)cc3)CCc3ccc(O)cc3)[C@H](O)[C@@H](O)[C@@H]2O)[C@H](O)[C@H](O)[C@H]1O` (stereo partly drawn): the Potency entry was “inactive”.
On the same count and under the same terms, then `CC(c1ncncc1F)C(O)(Cn1cncn1)c1ccc(F)cc1F` (stereo not drawn), with “inactive”.
As for `CC1(C=O)CC[C@]2(C(=O)O[C@@H]3O[C@H](CO)[C@@H](O)[C@H](O)[C@H]3O)CC[C@]3(C)C(=CCC4[C@@]5(C)C[C@H](O)[C@H](O[C@@H]6OC[C@@H](O)[C@H](O)[C@H]6O)[C@@](C)(CO)C5CC[C@]43C)C2C1` (stereo partly drawn), the activity change, negative = cytotoxicity is -2% [at 11.6 µM].
